KDM5B inh: inhibitors of human KDM5B histone demethylase; Potency, µM (highest dose often 57.7 µM), most hits filed as inhibitors; 220,000 tested, 2.6% active; KDM5B demethylase, FDH-coupled NADH fluorescence (FDH is formaldehyde dehydrogenase); AID 1347165; Q9UGL1; active = well fitted inhibition curve with a large enough effect; note: nearly all actives have a fitted effect of over 70% in size
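Compound dilutions met 200 nM (final) KDM5BΔAP for 10 min at room temperature before substrate addition. The substrate mix held 12.5 µM H3K4me3 with cofactors 25 µM α-ketoglutarate and 50 µM Fe²⁺. NADH signal gain over 30 min defined activity.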
Hits are given with their value. Many of the other results were omitted from the sample, so hits are more common in it than they were.

For O=C(CN1CC2CC(C1)[C@H]1CCCC(=O)N1C2)NCCN1CCCCC1 (some centres undefined) the results were KDM5B inh inactive.
`O=C(c1ccc2nc(-c3ccccc3)cn2c1)N1CCOC(C(F)(F)F)C1` (centres undefined) gave KDM5B inh 32µM.
For Cc1ccc2oc(C(=O)N3CCN(C(c4ccccc4)c4ccccc4)CC3)cc(=O)c2c1 the results were KDM5B inh inactive.
For COc1ccc(-c2ccnc3nc(Cc4ccc(F)cc4)nn23)cc1OC the results were KDM5B inh 28µM.
For O=C(CCc1cc(=O)[nH]o1)N[C@H](C1CCNCC1)C1CC(O)C1 (some centres undefined) the results were KDM5B inh inactive.
`COc1ccc(Cl)cc1NC(=O)c1ncoc1-c1ccco1` gave KDM5B inh inactive.
`CCOC(=O)NC(Nc1ccc(Cl)cc1)(C(=O)OCC)C(F)(F)F` (centres undefined) gave KDM5B inh inactive.
CCCn1c(C2CC(=O)N(c3cccc(C(F)(F)F)c3)C2)nc2ccccc21 (centres undefined) was read as KDM5B inh inactive.
For COc1cc(-c2ccnc(-c3nnc(C)n3Cc3ccncc3)c2)ccn1 the results were KDM5B inh inactive.
`O=C(c1ccccc1)N1CCC(Cc2nc(-c3ccncc3)n[nH]2)CC1` gave KDM5B inh inactive.
For COc1ccc(-c2noc(CC3CCN(C(=O)C4(c5ccc(OC)cc5)CC4)CC3)n2)cc1 the results were KDM5B inh inactive.
`O=C(NCc1c[nH]c2ncccc12)c1ccc(C(F)(F)F)cc1` gave KDM5B inh inactive.
For COc1ccc(C(=O)Nc2oc3ccc(Cl)cc3c(=O)c2-c2ccccc2)cc1OC the results were KDM5B inh inactive.
`COc1ccc(C(=O)N(Cc2ccc(N(C)C)cc2)CC2CCCO2)cc1` (centres undefined) gave KDM5B inh inactive.
Cc1ccc(Cn2ccnc2SCC(=O)NCc2ccc3c(c2)OCO3)cc1 was read as KDM5B inh inactive.
Cc1cc(OCC(=O)Nc2ccc3[nH]ncc3c2)ccc1Cl was read as KDM5B inh inactive.
For Cc1ccccc1OCC(=O)OCc1cc(=O)n2ccsc2n1 the results were KDM5B inh inactive.
`CC(C)(CO)NC(=O)c1nc(-c2ccc(COc3ccc4c(c3)OCO4)cc2)no1` gave KDM5B inh inactive.
`CCCOc1nc2ccccc2nc1N1CCC(C(=O)Nc2ccc(C(N)=O)cc2)CC1` gave KDM5B inh inactive.
Cc1nc(-c2ccc(OC3CCN(C(=O)CCc4nc5ccccc5[nH]4)C3)cc2)no1 (centres undefined) was read as KDM5B inh inactive.
For CCN1CCC(c2nc3ccc(C)cc3c(=O)[nH]2)CC1 the results were KDM5B inh inactive.
Cc1cc(C)cc(N2CC(c3nc(-c4ccccc4)no3)CC2=O)c1 (centres undefined) was read as KDM5B inh inactive.
O=C(C1CC1)N1CCCCC1c1nc(C2CCOCC2)n[nH]1 (centres undefined) was read as KDM5B inh inactive.
CN(C)CCSc1ccc2c(c1)OCCCO2 was read as KDM5B inh inactive.
CN(CC(=O)NC(=O)NCC(F)(F)F)c1ccccc1 was read as KDM5B inh inactive.
`O=C(Nc1c(-c2ccc(F)cc2)nc2sccn12)c1cccc(S(=O)(=O)N2CCOCC2)c1` gave KDM5B inh inactive.
For O=C(NCc1ccnc2[nH]ccc12)c1cccc(Cl)c1 the results were KDM5B inh 35.5µM.
Screening O[C@@H]1C[C@@H](c2nc(-c3ccccn3)no2)N(Cc2cc3ccccc3o2)C1 returned KDM5B inh 32µM.
`CCc1ccc(C(=O)c2cnc3ccc(OC)cc3c2N2CCOCC2)cc1` gave KDM5B inh inactive.
Cc1cc(CNC(=O)C(C)Cn2nc(C)nc2C)c2[nH]c(-c3ccccc3)c(C)c2c1 (centres undefined) was read as KDM5B inh inactive.
`CNc1c(NS(=O)(=O)c2ccc(N3CCCC3=O)cc2)c(=O)oc2ccccc12` gave KDM5B inh inactive.
Screening COc1ccc(C(C)=O)c(OC(=O)c2ccc(F)cc2F)c1 returned KDM5B inh inactive.
`O=C(Cc1c[nH]c2ncc(-c3cccnc3)cc12)NCCc1ccccn1` gave KDM5B inh inactive.
Screening COc1ccc2[nH]c(=O)c(COC(=O)c3ccccc3F)cc2c1 returned KDM5B inh inactive.
`NC(=O)Cn1ccc2cc(OCC3CCN(c4cc(NC5CC5)ncn4)CC3)cnc21` gave KDM5B inh 40µM.
`Cn1cc(C(NC(=O)c2cnc(N)nc2-c2ccccc2)C2CC(O)C2)cn1` (centres undefined) gave KDM5B inh inactive.
For COc1ccc(CNC(=O)c2nc3nc(-c4ccccc4)c(Cl)cc3n2C)cc1OC the results were KDM5B inh 35.5µM.
Screening COc1ccc(-c2cc(-c3ccccc3)nc3c(C)noc23)cc1OC returned KDM5B inh 25µM.
For O=C(COC(=O)c1cccs1)c1ccc(OCc2ccccc2)cc1 the results were KDM5B inh inactive.
For CC(NC(=O)c1ccco1)C(=O)N1CCC(c2c[nH]c3ccccc23)CC1 (centres undefined) the results were KDM5B inh inactive.
`COC(=O)c1ccc(OCC(=O)c2ccc3c(c2)CCO3)c(OC)c1` gave KDM5B inh inactive.
Screening O=C(NCc1ccccc1)c1nc2c(o1)CCN(Cc1ccc(F)c(Cl)c1)CC2 returned KDM5B inh 28µM.
CCCCCC1CCC(c2ccc(C(=O)CCN(C)C)cc2)CC1 (centres undefined) was read as KDM5B inh inactive.
For O=C(O)CCn1ncc2cc(OCC3CCN(C(=O)Cc4ccccc4)CC3)ccc21 the results were KDM5B inh inactive.
Screening O=C(NCC1CCCO1)N1CCc2c(nc3cc(-c4ccccc4Cl)[nH]n3c2=O)C1 (centres undefined) returned KDM5B inh 20µM.
For O=C1NCc2ccccc2CC12CCCCN2Cc1ccccc1 (centres undefined) the results were KDM5B inh inactive.
For COc1ccc(NC(=O)CSc2nc(N3CCOCC3)c3c(c2C#N)CC(C)(C)OC3)cc1 the results were KDM5B inh inactive.
For COc1ccc(-c2nccc3c(=O)cc(N(C)C)oc23)cn1 the results were KDM5B inh 40µM.
O=C(NCc1nc(-c2ccc(Cl)cc2)no1)c1cc2cc(Cl)ccc2o1 was read as KDM5B inh inactive.
C[N+]1(CCCCCCCCCCCCCO)CCCC1 was read as KDM5B inh inactive.
`CCCCn1c(=O)[nH]c(=O)c2c1nc(CCC(=O)NC1CCN(CC)CC1)n2CC(C)C` gave KDM5B inh inactive.
Cc1cccc(-c2ccc(C=O)cc2)c1 was read as KDM5B inh 45µM.
Screening Cc1noc2c(-c3ccc4c(ccn4C)c3)cc(-c3cccnc3)nc12 returned KDM5B inh 32µM.
`CN(C)C(=O)CN1CCN(C(C(=O)O)c2cn(C)c3cc(C(=O)O)ccc23)CC1` (centres undefined) gave KDM5B inh inactive.
Screening COCc1ccccc1C(=O)NCCC(C)C returned KDM5B inh inactive.
CCOC(=O)Cc1nnc(SC(C)C(=O)Nc2ccc(F)c(F)c2)n1C (centres undefined) was read as KDM5B inh inactive.
Cc1nnc(-c2cc(-c3cccc(CO)c3)ccn2)n1Cc1ccccc1 was read as KDM5B inh inactive.
Screening CCN(CC)Cc1cc(-c2nc(C3CCOC3)no2)c(-c2ccccc2)o1 (centres undefined) returned KDM5B inh 25µM.
CN(Cc1cccc(C(F)(F)F)c1)C(=O)c1ccccc1F was read as KDM5B inh inactive.
Screening Cc1cccc(-c2nc3cnccn3c2NCCC(=O)NCc2ccc(F)c(Cl)c2)c1 returned KDM5B inh 28µM.
`Cc1ccc(Nc2nnc(SCC(=O)c3ccc(Cl)s3)s2)c(C)c1` gave KDM5B inh inactive.
`O=C(NCc1ccc(F)cc1)c1cc(Br)cn2ccnc12` gave KDM5B inh 31.6µM.

Assay outcomes: PubChem BioAssay, National Center for Advancing Translational Sciences (NCATS)
